Bioassay records (PubChem BioAssay)
Rows were chosen to be rich in hits. Some 6.9% of all compounds tested hit in one or more screens of this group.
JNK3 blocker: inhibitors of human JNK3 kinase | AID 746 | inhibition, % at 8 µM | purified JNK3 kinase activity, HTS | hit rate 0.61% among 60,000; in the data active = inhibition above about 17%
FXIIa inh mix: factor XIIa (human) inhibition, mixture screen; P00748; purified FXIIa, fluorogenic substrate, pooled mixtures; inhibition, % at 5 µM; hit rate 0.2% among 62,000; AID 684
M1 ag: agonists of M1 muscarinic receptor; CHO-M1 cells, Fluo-4 calcium fluorescence, agonist mode; stronger effect = higher value; B-score at 10 µM; hit rate 3% among 64,000; AID 626;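 active = fluorescence rise, raw or as B-score row- and column-corrected plate score, outside the 99.7% band of its plate's samples, either direction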
M1 antag: M1 muscarinic receptor (rat) antagonism. P08482. CHO-M1 cells, Fluo-4 calcium, ACh EC80 antagonist mode; stronger effect = lower value. B-score at 10 µM. hit rate 3.4% among 64,000. AID 628;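 active = calcium fluorescence response, raw or row-and-column corrected B-score, differing from the plate sample mean either way at a set confidence level, mostly lower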
Target sequence (P08482 whole entry, looked up): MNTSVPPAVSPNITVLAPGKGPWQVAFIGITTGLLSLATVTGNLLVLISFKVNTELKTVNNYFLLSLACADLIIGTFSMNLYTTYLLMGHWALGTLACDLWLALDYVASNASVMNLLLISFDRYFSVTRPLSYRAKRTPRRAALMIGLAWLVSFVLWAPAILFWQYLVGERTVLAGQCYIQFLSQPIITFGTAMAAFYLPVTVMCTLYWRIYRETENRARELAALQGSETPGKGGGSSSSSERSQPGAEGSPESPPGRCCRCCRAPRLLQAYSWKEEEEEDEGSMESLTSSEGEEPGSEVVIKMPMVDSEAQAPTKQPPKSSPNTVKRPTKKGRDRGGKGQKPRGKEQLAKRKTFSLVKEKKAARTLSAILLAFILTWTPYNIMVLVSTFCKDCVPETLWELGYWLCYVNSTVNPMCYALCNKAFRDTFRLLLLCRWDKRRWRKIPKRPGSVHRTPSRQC
Her2 expr inh: Her2 kinase expression inhibition; P04626; SKBR-3 HER2 protein level, AlphaScreen, 18-24 h; stronger effect = lower value; HER2 level % of control, % at 10 µM; hit rate 0.69% among 65,000; AID 645;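 active = HER2 level under 5% of the carrier-only control; inconclusive = no clear call, values can overlap the other calls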;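 note: lower value means stronger loss of Her2 protein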
FXIa mix inh: inhibitors of human coagulation factor XIa, pooled mixtures | AID 680 | purified FXIa, fluorogenic substrate | P03951 | hit rate 0.19% among 62,000 | inhibition, % at 5 µM;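 note: each value is inhibition by a whole ten-compound pool holding the compound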
M1 ag confirm: rat M1 muscarinic agonism, confirmation. shares compounds with M1 ag. CHO-M1 cells, Fluo-4 calcium fluorescence, agonist mode; actives lie on both sides. fluorescence change (max-min) at 10 µM. hit rate 19% among 1,700;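 active = fluorescence change differs from the solvent-only DMSO control mean at a set confidence level in both duplicate runs; inconclusive = differs from solvent-only control mean in just one of two runs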;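 note: an EC20 dose of acetylcholine follows compound addition during the same imaging run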
M4 ag counter: rat M4 muscarinic agonism, M1 counter-screen; shares compounds with M1 ag; CHO M4/Gqi5 cells, Fluo-4 calcium fluorescence, agonist mode; actives lie on both sides; hit rate 9% among 1,700; fluorescence change (max-min) at 10 µM;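 active = fluorescence change differing from the plate's solvent-only control wells at 99.7% confidence in both duplicates, whether higher or lower; inconclusive = differs from solvent controls in only one of two duplicates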
Numbers stand for hits; n = inactive; u = inconclusive; x = not tested or not shown. Cut-off read from the data, not from the text of the source, unless noted: active = inhibition above about 20% (passing the limit was not always enough); inactive = the rest.

SMILES | JNK3 blocker | FXIIa inh mix | M1 ag | M1 antag | Her2 expr inh | FXIa mix inh | M1 ag confirm | M4 ag counter
CCOC(=O)C1CCN(S(=O)(=O)c2cccc(-c3cn4cccc(C)c4n3)c2)CC1 | n | n | 2.33 | -3.05 | n | n | n | n
Cc1ccc(-n2c(O)c(/C=N/n3cnnc3)c3ccccc3c2=O)cc1 | n | n | 26 | n | n | n | 121 | n
CCn1c(SCC(=O)C(C)(C)C)nnc1-c1ccccn1 | n | n | x | x | n | n | x | x
CN1CCC(NC(=O)c2cccs2)CC1 | n | n | 6.6 | n | n | n | n | u
O=C(CS(=O)(=O)Cc1ccccc1)N1CCc2ccccc21 | n | n | 23 | n | n | n | n | n
CN(C)CCCN(C(=O)c1cccs1)c1nc(-c2ccccc2)cs1 | n | n | 13.7 | -8.72 | n | n | n | n
COc1ccc(-c2csc(N(CC3CCCO3)C(=O)c3ccco3)n2)cc1 (stereo not given) | n | x | n | n | u | x | x | x
COc1ccc(Cl)cc1CN1CCN(c2nc(C)cc(C)c2C#N)CC1 | n | n | 7.45 | n | n | n | n | n
CC(C)(C)C(=O)NC1CCN(S(=O)(=O)c2cccc(C(F)(F)F)c2)CC1 | n | n | n | n | n | n | x | x
CC(=O)N1CCN(c2ccc(NC(=O)c3ccc(C(C)(C)C)cc3)cc2)CC1 | x | n | 2.5 | n | n | n | n | n
COc1ccc(N(CC(=O)O)S(=O)(=O)c2ccc(OC)c(OC)c2)cc1 | x | n | n | n | n | n | x | x
Cc1cc(=O)n2nc(N3CCCC(C(=O)N4CCN(c5ccccc5)CC4)C3)sc2n1 (stereo not given) | n | n | n | n | n | n | x | x
CCC1S/C(=C(\C#N)C(=O)NCc2ccco2)N(c2ccc(F)cc2)C1=O (stereo not given) | n | n | n | n | n | n | x | x
COC(=O)c1cc(=O)n(Cc2ccco2)c(=Nc2ccc(F)c(Cl)c2)s1 | n | n | 7.07 | n | n | n | n | n
COc1ccc(C2C(C(=O)c3cccs3)=C(O)C(=O)N2c2nncs2)cc1 (stereo not given) | x | n | 92.9 | n | n | 43.2 | 439 | 339
COc1nc(-c2ccccc2)ccc1-c1noc(-c2ccccc2)n1 | n | n | n | n | n | n | x | x
COc1cccc(C(=O)OCn2nnc3ccccc3c2=O)c1 | x | n | 2.21 | n | n | n | n | n
CCN1C(=O)c2cccc3c(NC(=O)C4CCCCC4)ccc1c23 | n | n | n | n | n | n | x | x
O=C(O)CSc1nnc(CNc2ccccc2Cl)n1-c1ccccc1 | n | n | 84.3 | 3.01 | n | n | u | n
c1csc(-c2csc3nc(CN4CCOCC4)nc(NCc4ccc5c(c4)OCO5)c23)c1 | n | n | n | n | n | n | x | x
Cc1ccc(-c2cc(C(F)F)nc(N3CCC(C)CC3)n2)cc1 | x | n | 4.2 | n | n | n | n | n
CCOC(=O)N1CCC(N2Cc3cccc(C(=O)NCc4ccc(C)cc4)c3C2=O)CC1 | n | n | n | n | n | n | x | x
CCOc1cc(C(=O)NC(C)c2ccncc2)cc(OCC)c1OCC (stereo not given) | n | n | n | n | n | n | x | x
CCOC(=O)c1c(NC(=O)c2nn(CC)cc2Br)c(C#N)cn1-c1ccccc1 | n | n | 3.1 | n | n | n | n | n
Cc1ccc2cc(C#N)c(N3CCCN(C(=O)C4CCCO4)CC3)nc2c1C (stereo not given) | x | n | 4.1 | n | n | n | n | n
SMILES | JNK3 blocker | FXIIa inh mix | M1 ag | M1 antag | Her2 expr inh | FXIa mix inh | M1 ag confirm | M4 ag counter
CCOC(=O)N1CCC(NCCNC(=O)c2ccccc2Cl)CC1 | n | n | 25 | -9.1 | n | n | 267 | u
CCOC(=O)N1CCC(NC(=O)Cn2nc(Cc3ccncc3)c3ccccc3c2=O)CC1 | n | n | n | n | n | n | x | x
CCOC(=O)N1CCC(Nc2ncnc3c2cnn3-c2ccc(Cl)cc2)CC1 | n | n | n | n | n | n | x | x
Cc1ccc2c(c1)nnn2C1CCN(S(=O)(=O)c2cccc(S(=O)(=O)N(C)C)c2)CC1 | n | n | 4.91 | n | n | n | u | n
Cn1cc(C(=O)c2ccc(Cl)cc2)cc1-c1nc2ccccc2n1C | n | n | n | n | n | n | x | x
CC1(C)CC(=O)C2=C(C1)N(c1cccc(O)c1)C1=C(C2)C(=O)CC(C)(C)C1 | n | n | 22 | n | n | n | 221 | 170
N#Cc1nc(COc2cccc(Cl)c2)oc1N1CCN(c2ccccc2)CC1 | n | n | n | n | n | n | x | x
COc1ccc(N2CCN(C(c3ccccc3)c3sc4nc(C)nn4c3O)CC2)cc1 (stereo not given) | n | n | n | n | n | n | x | x
Cc1cc2ccccc2c(=O)n1CC(=O)N(C)c1ccc(F)cc1 | n | n | n | n | n | n | x | x
COc1ccc(NC(=O)Nc2c(C)n(C)n(-c3ccccc3)c2=O)cc1 | n | n | n | n | n | n | x | x
COC(=O)c1c(NC(=O)CN2CCN(c3ccccc3)CC2)c2c(C)cccc2n1C | n | n | 4.53 | n | n | n | -25.1 | u
C=C(C)CSc1nnc2n(C)c(=O)c3c4c(sc3n12)CCC4 | n | x | 3.48 | n | n | x | n | u
Cn1c(=O)c(NCCO)c2c3c(cccc31)C(=O)c1ccccc1-2 | x | n | 388 | -13.2 | n | n | 3131 | 2588
Nc1c(C(=O)c2ccccc2)oc2ccc(Br)cc12 | n | n | -2.22 | n | n | n | u | n
CCOC(=O)C1CCN(S(=O)(=O)c2cnc[nH]2)CC1 | n | n | n | n | n | n | x | x
O=S(=O)(Nc1nc2ccccc2nc1N1CCN(c2ccccn2)CC1)c1ccc(Cl)cc1 | n | x | 9.2 | n | n | x | n | u
CCOc1ccc(CCN2C(=O)C3C4C=CC(C4)C3C2=O)cc1OCC (stereo not given) | n | n | n | n | n | n | x | x
Cc1cccc(NC(=O)C2CCN(c3nccc(C)n3)CC2)c1 | n | n | n | n | n | n | x | x
O=C1C2CC=C(Cl)CC2C(=O)N1CC1Cc2ccccc2CO1 (stereo not given) | n | n | 2.23 | n | n | n | n | n
CCC(NC(=O)NCc1cccnc1)(C(F)(F)F)C(F)(F)F | n | n | n | n | n | n | x | x
CCOC(=O)C1CCCN(CCC(=O)Nc2cccc(F)c2)C1 (stereo not given) | n | n | n | n | n | n | x | x
O=C1CCC(c2ccccc2)N1C(=O)c1cccnc1 (stereo not given) | n | n | n | n | n | n | x | x
O=S(=O)(c1ccc(NCCc2c[nH]c3ccccc23)nc1)N1CCOCC1 | n | n | n | n | n | n | x | x
Cc1c(NC(=O)CSC2=C(C#N)C(c3ccccc3F)CC(=O)N2)c(=O)n(-c2ccccc2)n1C (stereo not given) | n | n | 3.4 | n | n | n | n | u
CC1Cc2ccccc2N1C(=O)CCNS(=O)(=O)c1cccc2nsnc12 (stereo not given) | n | n | 2.66 | n | n | n | u | u
Cc1sc2nc3ccc(N4CCCC4)nn3c(=O)c2c1C | n | n | 6.63 | n | n | n | n | n
